# How the values were obtained:
# Assay in all cases: yeast three-hybrid, YBZ-1, SC-Leu-His + 0.5 mM 3-AT, 4 days
# Details in all cases: tags: N-Gal4 AD-HA kept; label: inside an RPR1-promoter hybrid RNA with tandem MS2 sites; ssRNA
# [1] = molecular target: PUM1 PUF domain R1-RYE (Homo sapiens, UniProt Q14671 828-1176, S863R;R864Y;Q867E)
# Procedure, shortened: (§1)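 Pumilio-1 PUF domain libraries, randomized (NNK) at the three base-contacting residues of each repeat, were co-expressed with matching RNA elements from a centromeric plasmid in strain YBZ-1 (LexA–MS2 coat fusion, HIS3 reporter). Transformants were plated on SC-Leu (input) and SC-Leu-His + 0.5 mM 3-AT (selection) for four days, and repeat regions were PCR-amplified and Illumina-sequenced. The interaction score is the log2 change in variant frequency from input to selection, with pseudocount 1 where absent.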
# [2] = molecular target: PUM1 PUF domain R5-GKC (Homo sapiens, UniProt Q14671 828-1176, C1007G;R1008K;Q1011C)
# Procedure, shortened: as §1
# [3] = molecular target: PUM1 PUF domain R3-DFA (Homo sapiens, UniProt Q14671 828-1176, C935D;R936F;Q939A)
# Procedure, shortened: as §1
# [4] = molecular target: PUM1 PUF domain R5-GFI (Homo sapiens, UniProt Q14671 828-1176, C1007G;R1008F;Q1011I)
# Procedure, shortened: as §1
# [5] = molecular target: T1, PUM1 PUF domain R6-NRR (Homo sapiens, UniProt Q14671 828-1176, Y1044R;Q1047R)
# T1 sequence: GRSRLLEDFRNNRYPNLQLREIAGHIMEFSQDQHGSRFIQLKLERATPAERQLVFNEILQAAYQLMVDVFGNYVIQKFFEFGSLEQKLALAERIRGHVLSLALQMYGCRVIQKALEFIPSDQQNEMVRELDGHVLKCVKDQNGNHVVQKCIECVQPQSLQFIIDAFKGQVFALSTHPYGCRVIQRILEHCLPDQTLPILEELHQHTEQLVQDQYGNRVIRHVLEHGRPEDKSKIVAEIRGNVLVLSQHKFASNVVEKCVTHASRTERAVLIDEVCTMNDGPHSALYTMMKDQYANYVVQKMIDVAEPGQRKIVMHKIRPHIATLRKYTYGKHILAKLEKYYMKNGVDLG
# Procedure, shortened: as §1
# [6] = molecular target: PUM1 PUF domain R5-NSD (Homo sapiens, UniProt Q14671 828-1176, C1007N;R1008S;Q1011D)
# Procedure, shortened: as §1
# [7] = molecular target: PUM1 PUF domain R4-INC (Homo sapiens, UniProt Q14671 828-1176, N971I;H972N;Q975C)
# Procedure, shortened: as §1
# [8] = molecular target: PUM1 PUF domain R1-KDR (Homo sapiens, UniProt Q14671 828-1176, S863K;R864D;Q867R)
# Procedure, shortened: as §1
# [9] = molecular target: PUM1 PUF domain R5-KLC (Homo sapiens, UniProt Q14671 828-1176, C1007K;R1008L;Q1011C)
# Procedure, shortened: as §1
# [10] = molecular target: PUM1 PUF domain R5-LWR (Homo sapiens, UniProt Q14671 828-1176, C1007L;R1008W;Q1011R)
# Procedure, shortened: as §1
sequence,measurement,setting,value
GGCUAGAACUAGUGGAUCCCCCGGCGCCCGGCGGCUCGAGCCCGGGUAAGUGUAAAUUGUCUGCAUGCCGCCGGGCGCCAUGCCUGCAGGUCGACUCUAGAAAACAUG,binding signal,[1],2.61 log2 enrichment (interaction score)
GGCUAGAACUAGUGGAUCCCCCGGCGCCCGGCGGCUCGAGCCCGGGUAAGUGUAAAUAGUCUGCAUGCCGCCGGGCGCCAUGCCUGCAGGUCGACUCUAGAAAACAUG,binding signal,[2],0.78 log2 enrichment (interaction score)
same,binding signal,[3],6.17 log2 enrichment (interaction score)
same,binding signal,[4],6.14 log2 enrichment (interaction score)
same,binding signal,[5],4.3 log2 enrichment (interaction score)
GGCUAGAACUAGUGGAUCCCCCGGCGCCCGGCGGCUCGAGCCCGGGUAAGUGUUAAUAGUCUGCAUGCCGCCGGGCGCCAUGCCUGCAGGUCGACUCUAGAAAACAUG,binding signal,[6],4.22 log2 enrichment (interaction score)
GGCUAGAACUAGUGGAUCCCCCGGCGCCCGGCGGCUCGAGCCCGGGUAAGUGUAUAUAGUCUGCAUGCCGCCGGGCGCCAUGCCUGCAGGUCGACUCUAGAAAACAUG,binding signal,[7],4.14 log2 enrichment (interaction score)
GGCUAGAACUAGUGGAUCCCCCGGCGCCCGGCGGCUCGAGCCCGGGUAAGUGUAAAUCGUCUGCAUGCCGCCGGGCGCCAUGCCUGCAGGUCGACUCUAGAAAACAUG,binding signal,[1],1.44 log2 enrichment (interaction score)
same,binding signal,[8],3.98 log2 enrichment (interaction score)
GGCUAGAACUAGUGGAUCCCCCGGCGCCCGGCGGCUCGAGCCCGGGUAAGUGCAAAUAGUCUGCAUGCCGCCGGGCGCCAUGCCUGCAGGUCGACUCUAGAAAACAUG,binding signal,[5],4.48 log2 enrichment (interaction score)
GGCUAGAACUAGUGGAUCCCCCGGCGCCCGGCGGCUCGAGCCCGGGUAAGUGUCAAUAGUCUGCAUGCCGCCGGGCGCCAUGCCUGCAGGUCGACUCUAGAAAACAUG,binding signal,[9],2.5 log2 enrichment (interaction score)
same,binding signal,[10],3.23 log2 enrichment (interaction score)
same,binding signal,[2],2.56 log2 enrichment (interaction score)
